# Screens: PubChem BioAssay, National Center for Advancing Translational Sciences (NCATS)
# In the library only some 2.4% were active in any assay of this set; here they are far more common.
# D2 PAM-1: positive allosteric modulators of human D2 dopamine receptor. P14416. HEK293 T-REx D2, calcium flux, EC20 dopamine potentiation. potentiation, % at 10 µM. 340,000 tested, 0.34% active. AID 485347;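 active means potentiation over 3 SD above the plate norm, cut at about 30% in these data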
# Target sequence (P14416 whole entry, looked up): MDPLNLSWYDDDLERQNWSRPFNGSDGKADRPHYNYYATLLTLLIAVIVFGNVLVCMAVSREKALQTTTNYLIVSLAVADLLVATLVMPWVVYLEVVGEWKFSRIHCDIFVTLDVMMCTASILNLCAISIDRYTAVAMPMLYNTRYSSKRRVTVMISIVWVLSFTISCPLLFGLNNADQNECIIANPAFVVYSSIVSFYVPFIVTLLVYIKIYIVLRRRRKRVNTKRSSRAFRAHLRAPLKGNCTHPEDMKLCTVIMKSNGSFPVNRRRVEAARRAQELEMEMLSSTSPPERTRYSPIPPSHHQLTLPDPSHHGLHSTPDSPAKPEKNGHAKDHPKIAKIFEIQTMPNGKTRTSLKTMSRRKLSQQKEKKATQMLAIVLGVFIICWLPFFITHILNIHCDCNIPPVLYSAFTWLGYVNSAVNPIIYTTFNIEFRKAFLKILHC
#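 Potentiation of an EC20 dopamine calcium response measured kinetically over 180 s, after a preceding 180 s compound-only read flagging agonists. Cells: inducible Hek293 Trex D2 line, 4000/well, cultured overnight at 30 C before dye loading.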
# D2 ag-1: human D2 receptor agonism in beta-arrestin assay; P14416; AID 624465; activation, % (test concentration not listed); DiscoveRx PathHunter D2 beta-arrestin, luminescence, 90 min; 100% = 57 uM dopamine signal; 360,000 tested, 0.084% active; in the data active means activation above about 40%
#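 Agonist mode: compounds alone added to overnight-plated D2 PathHunter cells for 90 min at 37 C, with 57 uM final dopamine (EC100) defining full response. Beta-arrestin recruitment detected by chemiluminescent reagent, read after 1 h at ambient temperature.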
# D2 antag: antagonizes the human D2 dopamine receptor; HEK293 TREx D2 cells, calcium flux, dopamine EC80; inhibition, % at 10 µM; 340,000 tested, 2% active; AID 485344; P14416; in the data active means inhibition above about 30%; inactive means below that, where a call was filed
#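 Overnight-induced (tetracycline, 30 C) HEK293 T-REx cells carrying force-coupled D2 receive a no-wash calcium dye, then compound, then EC80 dopamine at 180 s; signals are read kinetically throughout.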
# D2 PAM-2: human D2 receptor positive allosteric modulation | P14416 | DiscoveRx D2 beta-arrestin cells, luminescence, 90 min; 100% = 57 uM dopamine signal | potentiation, % (concentration not given with the values) | 360,000 tested, 0.23% active | AID 624464; in the data active means potentiation above about 50%
#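 PathHunter D2 cells, attached overnight at 37 deg C, received compound in DMSO plus dopamine at EC20 (50 nM final) for 90 min at 37 deg C. Beta-arrestin recruitment was read as luminescence after 1 h with detection reagent at ambient temperature.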
# D2 ag-2: D2 dopamine receptor (human) agonism | 340,000 tested, 0.53% active | HEK293 T-REx D2 cells, calcium flux agonist mode | P14416 | activation, % at 2 µM | AID 485358;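 active means activation over 3 SD above normal in the single-dose calcium agonist read, cut at about 30% in these data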
#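 Agonism scored from kinetic calcium signal (1 read/sec, 180 s) following compound pin transfer, after a 10 s baseline. Cells: HEK293 Trex line expressing inducible D2 receptor coupled to calcium, dye-loaded after overnight culture at 30 C.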
# Hits are given with their value; i = inactive; ? = inconclusive; nt = no result given.
SMILES,D2 PAM-1,D2 ag-1,D2 antag,D2 PAM-2,D2 ag-2
O=C(Nc1ccncc1)c1cc2ccccc2cc1O,i,?,i,137,i
CCC(C)NC(=O)C(=O)Nc1c2c(nn1-c1ccccc1)CS(=O)(=O)C2 (stereo not drawn),i,nt,nt,nt,nt
Cc1nc2ccccc2c(=O)n1CCCO,i,i,32,i,i
CN1CCN(C2CC(=O)N(c3ccc4c(c3)OCCO4)C2=O)CC1 (stereo not drawn),i,i,i,i,i
Nc1ccc2c(c1)Cc1cc([N+](=O)[O-])ccc1-2,i,i,i,i,46.8
O=C(CNC(=O)C12CC3CC(CC(C3)C1)C2)N/N=C\c1ccco1,i,i,i,79.7,i
CCOC(=O)Cc1csc(NC(=O)c2cccc(OC)c2)n1,i,i,i,i,i
CCCCc1nnc(SCC(=O)Nc2nccs2)n1C,i,i,i,i,i
Cc1ccc(S(=O)(=O)N(C)C)cc1NC(=O)Nc1ccccc1,i,i,84,i,i
Cc1ccc(Cl)cc1NC(=O)Nc1nnc(N(C)Cc2ccccc2)s1,i,nt,nt,nt,i
O=C(CSc1nc(O)c(Cc2ccccc2)c(=O)[nH]1)N1CCOCC1,i,i,i,i,i
CC(C)Cc1cc(CN2CCCC(CO)(Cc3cccc(Cl)c3)C2)[nH]n1 (stereo not drawn),i,i,53.5,i,i
CC(=O)NC1CC2CCCC(C1)N2Cc1ccc(C)cc1 (stereo not drawn),i,i,54,i,i
CC(=O)Cn1c(CN2CCCC2)nc2ccccc2c1=O,i,i,35.3,i,i
O=C1S/C(=C\c2ccc(Cl)cc2)C(=O)N1CCn1cnnn1,38,i,i,i,i
Cc1c(C(=O)N2CCCC2)sc(NC(=O)c2ccc(Cl)cc2)c1C#N,i,i,91,i,i
c1ccc(N2CCN(c3cnccn3)CC2)nc1,i,i,i,i,i
Oc1cc2c(c(Cl)c1O)CCNCC2c1ccccc1 (stereo not drawn),nt,i,nt,i,nt
COC1=C/C(=C/c2c(O)c(C#N)c3ccccn23)C=CC1=O,i,i,33,i,i
Cc1csc2nc(CSc3nc4ccccc4o3)c(Br)n12,36.3,i,i,i,i
CCOC(=O)c1ccccc1NC(=O)CSc1cc(C)[nH]c(=O)n1,i,nt,nt,nt,i
CN1CCC(=C2c3ccccc3CCc3sccc32)CC1,i,i,86,i,i
COc1ccc(N(CC(=O)Nc2c(C)n(C)n(-c3ccccc3)c2=O)S(=O)(=O)c2ccc(C)cc2)cc1OC,i,i,34.6,i,i
COc1ccc(NC(=O)CSc2ccc(-c3ccccn3)nn2)cc1OC,i,54.3,i,?,i
Cc1ccc(-c2cn3c(n2)sc2cc(C(=O)NCCCc4ccccc4)ccc23)c(C)c1,i,nt,nt,nt,i
SMILES,D2 PAM-1,D2 ag-1,D2 antag,D2 PAM-2,D2 ag-2
O=C(ONC1=NCCCCC1)c1ccc(Cl)cc1,i,?,i,?,i
Cc1ccc2c(c1)C1CN(C)CCC1N2C(=O)c1ccccc1NS(=O)(=O)c1ccc(F)cc1 (stereo not drawn),i,i,i,i,i
CCC(=O)N1CCc2cc(Br)cc(S(=O)(=O)CCC(=O)NCCc3cccc(C)c3)c21,i,nt,nt,nt,i
Cc1cccc(N2CCN(C(=O)CCc3nnc4n(CC(C)C)c(=O)c5ccccc5n34)CC2)c1C,i,nt,nt,nt,i
COc1ccc(Cc2nc(-c3ccccn3)no2)cc1,i,i,34.2,i,i
COc1cc(C=O)ccc1OCCSc1ccc(C)cc1,i,i,i,i,i
COc1cc(NS(=O)(=O)c2ccc(NC(=O)/C(=C/c3ccccc3Cl)NC(=O)c3ccccc3)cc2)nc(OC)n1,i,i,i,i,i
S=C(NCc1ccccc1)NC1CCCCC1,i,i,i,i,i
CS(=O)(=O)N1CCN(c2ccccc2NC(=O)c2cccnc2Cl)CC1,i,i,33,i,i
O=C(NC1CC2CCC(C1)N2Cc1ccccc1)c1cccc(F)c1 (stereo not drawn),i,i,71,i,i
